aSyn 5UTR inh: 5' untranslated region of α-synuclein, MLPCN primary screen; alpha-synuclein 5'UTR reporter, inhibitor activity; inhibition, % (tested at 7.5 µM); actives 0.82% (n = 300,000); AID 1813; in the data active = inhibition above about 60%;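 note: H4 neuroglioblastoma cells stably carrying SNCA 5'UTR luciferase fusion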
IEC-6 tox: kills IEC-6 intestinal cells in KLF5 counter-screen. inhibition, % at 5 µM. actives 0.78% (n = 290,000). AID 1825. IEC-6 cytotoxicity, luminescence viability
BaF3 parental: reduces parental Ba/F3 cell viability, JAK2V617F counter-screen; AID 1486; CellTiter-Glo ATP luminescence; inhibition, % at 5.6 µM; actives 1.1% (n = 220,000);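 active = inhibition above a per-campaign cutoff, the mean inhibition of all tested compounds plus 3 SD, cut at about 27% in these data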
KLF5 inh: kruppel-like factor 5 inhibition; DLD-1 KLF5 promoter-luciferase reporter, luminescence; inhibition, % at 5 µM; actives 0.23% (n = 290,000); AID 1700;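 active = inhibition above a per-plate limit of that plate's mean compound inhibition plus 3 SD, cut at about 60% in these data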;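 note: higher means less KLF5 promoter-driven luciferase light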
APP 5UTR inh: APP translation inhibition; SH-SY5Y APP 5'UTR-luciferase reporter, luminescence; inhibition, % at 2 µM; actives 0.82% (n = 190,000); AID 1285;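 active = inhibition above a set limit, derived from the sample mean plus 3 SD, cut at about 45% in these data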
Ba/F3 V617F tox: lowers viability of Ba/F3 cells expressing EpoR and JAK2V617F; actives 1.1% (n = 220,000); AID 1446; ATP luminescence; inhibition, % at 5.6 µM;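 active = inhibition above the campaign mean plus 3 SD over all tested compounds, cut at about 24% in these data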;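 note: cytokine-independent growth of Ba/F3 cells driven by EpoR plus mutant JAK2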
IEC-6 tox confirm: confirmation of cytotoxic compounds in rat IEC-6 intestinal epithelial cells | shares compounds with IEC-6 tox | IEC-6 rat intestinal epithelial viability, luminescence | inhibition, % at 5 µM | actives 63% (n = 1,900)
Each line names hits and unclear results; the compound was inactive in the other large screens (follow-up assays come after a bar, where shown). The list is not random: actives were taken first. Their share in the collection is about 2.2%. Cut-off read from the data, not from the text of the source, unless noted: active = inhibition above about 22%; inactive = the rest.

CC1CCc2c(C(=O)Nc3cccc(-c4nn[nH]n4)c3)csc2C1 (stereo not given)	IEC-6 tox 42 (no result: BaF3 parental, APP 5UTR inh, Ba/F3 V617F tox) | IEC-6 tox confirm inactive
CC(=O)N(C1=C(N2CCOCC2)C(=O)c2ccccc2C1=O)c1ccc(C(=O)O)cc1	none (no result: APP 5UTR inh)
Cn1cnc(Sc2ncnc3nc[nH]c23)c1[N+](=O)[O-]	IEC-6 tox 39, BaF3 parental 36, Ba/F3 V617F tox 59 (no result: APP 5UTR inh) | IEC-6 tox confirm 36
CCCN1C(=O)C(O)(c2c(C)[nH]c3ccccc23)c2ccccc21 (stereo not given)	none (no result: APP 5UTR inh)
CC1CCCC(C)N1/N=C/c1ccc(C#N)cc1 (stereo not given)	none
COc1ccc(OCC(O)CN2CCC(CN3C(=O)c4cccc5cccc(c45)C3=O)CC2)cc1 (stereo not given)	none (no result: IEC-6 tox, BaF3 parental, KLF5 inh, APP 5UTR inh, Ba/F3 V617F tox)
Cc1cccc(NC(=O)Nc2ccc3c(c2)CCC3)c1	IEC-6 tox 90 (no result: BaF3 parental, APP 5UTR inh, Ba/F3 V617F tox) | IEC-6 tox confirm inactive
CC(=O)NC1=NN(C(C)=O)C(C)(c2ccccc2)S1 (stereo not given)	IEC-6 tox 64, BaF3 parental 61, APP 5UTR inh 49, Ba/F3 V617F tox 67 | IEC-6 tox confirm 45
COc1ccc(C(=O)N/N=C/c2ccccc2OC(=O)c2ccccc2)cc1	IEC-6 tox 94 (no result: BaF3 parental, APP 5UTR inh, Ba/F3 V617F tox) | IEC-6 tox confirm inactive
CCO[C@@H]1OC(C(=O)NCc2nc3ccccc3[nH]2)=C[C@H](C2CC2)[C@H]1CCCO	IEC-6 tox 42, BaF3 parental 34 | IEC-6 tox confirm inactive
COc1cc2c(c(OC)c1OC)-c1ccc(NC(=O)c3ccc(F)cc3)c(=O)cc1[C@@H](NC(C)=O)CC2	IEC-6 tox 26 (no result: BaF3 parental, APP 5UTR inh, Ba/F3 V617F tox) | IEC-6 tox confirm 53
CCOC(=O)c1cnn(-c2ccccc2)c1NC(=O)CSc1nnc(-c2cccs2)n1CC	IEC-6 tox 24 | IEC-6 tox confirm inactive
CCOC(=O)C(NC(=O)Nc1ccc(Cl)cn1)(Oc1ccc(F)cc1)C(F)(F)F (stereo not given)	IEC-6 tox 25 | IEC-6 tox confirm inactive
CN(C)C(=O)COC(=O)c1ccccc1Nc1ccc(SC(F)F)cc1	IEC-6 tox 45 | IEC-6 tox confirm 37
O=C(CCc1ccccc1)NCCc1nc2ccccc2[nH]1	none
COC(=O)CNC(c1ccccc1Cl)c1cc(Br)ccc1NS(=O)(=O)c1ccc(C)cc1 (stereo not given)	none
CC(=O)Nc1ccc(S(=O)(=O)N2c3ccc(F)cc3CCC2C)cc1 (stereo not given)	none (no result: IEC-6 tox, BaF3 parental, KLF5 inh, APP 5UTR inh, Ba/F3 V617F tox)
O=C1COc2ccc(C(=O)COC(=O)CCSc3ccc(Cl)cc3)cc2N1	none
Cc1ccccc1NC(=S)N(CCCN1CCCCC1)Cc1ccco1	none
O=C(/C=C/c1ccccc1)Nc1ccc(Br)cn1	IEC-6 tox 26, APP 5UTR inh 63 | IEC-6 tox confirm 56
Cn1c(NCc2ccccc2Cl)nc2ccccc21	none (no result: IEC-6 tox, BaF3 parental, KLF5 inh, APP 5UTR inh, Ba/F3 V617F tox)
COc1ccccc1NC(=O)N1CCC(c2nc3cc(C)c(C)cc3[nH]2)CC1	aSyn 5UTR inh 74, IEC-6 tox 82, BaF3 parental 81, APP 5UTR inh 58, Ba/F3 V617F tox 83 | IEC-6 tox confirm 59
CCCCCCCCn1c2c(c(=N)c3ccccc31)CCC2	IEC-6 tox 40, BaF3 parental 82, Ba/F3 V617F tox 99 | IEC-6 tox confirm 37
N#CC1=C(N)Oc2cc(N)ccc2C1c1cccc(F)c1 (stereo not given)	IEC-6 tox 51 (no result: BaF3 parental, APP 5UTR inh, Ba/F3 V617F tox) | IEC-6 tox confirm 42
N#CC1CC(c2ccccc2)Nc2cc(Cl)ccc2N1 (stereo not given)	IEC-6 tox 40 (no result: APP 5UTR inh) | IEC-6 tox confirm inactive
COc1ccc(/C=N\NC(=O)c2ccccc2F)cc1COc1ccc(F)cc1	IEC-6 tox 23 (no result: BaF3 parental, APP 5UTR inh, Ba/F3 V617F tox) | IEC-6 tox confirm inactive
Clc1ccccc1C1=CC(c2ccco2)n2nnnc2N1 (stereo not given)	none
COc1cc2ccccc2cc1C(=O)N/N=C/c1ccc2c(c1)OCO2	IEC-6 tox 37 (no result: BaF3 parental, APP 5UTR inh, Ba/F3 V617F tox) | IEC-6 tox confirm 25
O=C(Nc1ccc(N2CCN(C(=O)c3ccco3)CC2)cc1)c1ccc2c(c1)OCO2	none
CCN1CCN(CCNC(=O)c2ccc(/C=C3/Sc4ccccc4N(Cc4ccccc4C)C3=O)cc2)CC1	IEC-6 tox 30 | IEC-6 tox confirm inactive
Cc1nn(C)c(C)c1/C=N/NC(=O)C(C)(C)Oc1ccc(Cl)cc1	none
Cn1cnc([N+](=O)[O-])c1Sc1ncnc2nc[nH]c12	IEC-6 tox 35, BaF3 parental 29, Ba/F3 V617F tox 56 (no result: APP 5UTR inh) | IEC-6 tox confirm 47
O=C(Nc1ccc(F)cc1)c1cc2cc(Cl)ccc2[nH]1	none (no result: BaF3 parental, APP 5UTR inh, Ba/F3 V617F tox)
Cc1nc(N2CCN(C)CC2)c2sc(=S)n(-c3ccccc3)c2n1	none
COc1ccccc1/C=N/n1cnnc1	none
COc1cc(/C=C/C(=O)O)ccc1O	none (no result: IEC-6 tox, BaF3 parental, KLF5 inh, APP 5UTR inh, Ba/F3 V617F tox)
CCOc1ccc2[nH]c(C(=O)N/N=C/c3ccccc3OC)cc2c1	IEC-6 tox 48 (no result: BaF3 parental, APP 5UTR inh, Ba/F3 V617F tox) | IEC-6 tox confirm inactive
CCOC(=O)c1c(NC(=O)CC2SC(N)=NC2=O)sc(C)c1C (stereo not given)	none
Cc1cccnc1Sc1c([N+](=O)[O-])ncn1C	none
CCc1ccc(S(=O)(=O)/N=C2\C=CC(=O)c3ccccc32)cc1	none
CC(C)n1cc(/C=N/Nc2ccc(C(=O)O)cc2)c2ccccc21	IEC-6 tox 35 (no result: BaF3 parental, APP 5UTR inh, Ba/F3 V617F tox) | IEC-6 tox confirm 55
O=C(O)/C=C/c1cn(Cc2ccccc2Cl)nc1-c1ccccc1	none (no result: APP 5UTR inh)
COc1ccc(C(NC(=O)c2c(F)c(F)c(F)c(F)c2F)c2ccccc2)cc1 (stereo not given)	IEC-6 tox 27 | IEC-6 tox confirm inactive
COc1cccc(-c2nc(CS(=O)(=O)CC(=O)Nc3ccccc3Br)c(C)o2)c1	none (no result: BaF3 parental, APP 5UTR inh, Ba/F3 V617F tox)
COc1ccc(/C=N\NC(=O)c2ccccc2F)cc1COc1ccc(F)cc1F	IEC-6 tox 80 (no result: BaF3 parental, APP 5UTR inh, Ba/F3 V617F tox) | IEC-6 tox confirm 62
Clc1cccc(CN2CCCCCC2)c1	none (no result: BaF3 parental, APP 5UTR inh, Ba/F3 V617F tox)
